In PubChem BioAssay (NCATS):
Results filed as inconclusive are left out. The source made the active and inactive calls. Unless noted, calls come from the whole dose curve; as a rule, active = well fitted curve in the direction sought with a large enough effect; inconclusive = small, poorly fitted or top-dose-only effect, or another doubt; inactive = no such curve, though single readings can be large; an effect the other way counts as inactive or inconclusive.

Assays:
3D7 = assay: qHTS profiling for inhibitors of Plasmodium falciparum proliferation (AID 504749); note: nearly all actives have a fitted effect of over 60% in size; details: P. falciparum in erythrocytes, SYBR Green DNA, 72 h; series mostly up to 28.7 µM
In short: (§1)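 SYBR Green fluorescence (ex 485 nm, em 535 nm) reports parasite DNA after 72 h compound exposure of infected red cells at 0.3% parasitemia, 2.5% hematocrit; signal normalized to 0.29 uM artemisinin and vehicle wells.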

CP217 = assay: as above; details: P. falciparum in erythrocytes, SYBR Green DNA, 72 h; series mostly up to 28.7 µM
In short: as §1

CP250 = assay: as above; details: P. falciparum in erythrocytes, SYBR Green DNA, 72 h; series mostly up to 28.7 µM
In short: as §1

CP260 = assay: as above; details: P. falciparum in erythrocytes, SYBR Green DNA, 72 h; series mostly up to 28.7 µM
In short: as §1

CP265 = assay: as above; details: P. falciparum in erythrocytes, SYBR Green DNA, 72 h; series mostly up to 28.7 µM
In short: as §1

CP286 = assay: as above; details: P. falciparum in erythrocytes, SYBR Green DNA, 72 h; series mostly up to 28.7 µM
In short: as §1

DIV14 = assay: as above; details: P. falciparum in erythrocytes, SYBR Green DNA, 72 h; series mostly up to 28.7 µM
In short: as §1

ECU = assay: as above; details: P. falciparum in erythrocytes, SYBR Green DNA, 72 h; series mostly up to 28.7 µM
In short: as §1

N140 = assay: as above; details: P. falciparum in erythrocytes, SYBR Green DNA, 72 h; series mostly up to 28.7 µM
In short: as §1

P93_24 = assay: as above; details: P. falciparum in erythrocytes, SYBR Green DNA, 72 h; series mostly up to 28.7 µM
In short: as §1

PAD = assay: as above; details: P. falciparum in erythrocytes, SYBR Green DNA, 72 h; series mostly up to 28.7 µM
In short: as §1

PC15 = assay: as above; details: P. falciparum in erythrocytes, SYBR Green DNA, 72 h; series mostly up to 28.7 µM
In short: as §1

SC27B = assay: as above; details: P. falciparum in erythrocytes, SYBR Green DNA, 72 h; series mostly up to 28.7 µM
In short: as §1

TAB165 = assay: as above; details: P. falciparum in erythrocytes, SYBR Green DNA, 72 h; series mostly up to 28.7 µM
In short: as §1

[1] = biological target: Tyrosyl-DNA phosphodiesterase 1 (Homo sapiens) (UniProt Q9NUW8); assay: Confirmation Assay for Inhibitors of Tyrosyl-DNA Phosphodiesterase (TDP1) (AID 489007); details: recombinant human TDP1 enzymatic activity, dose-response; note: potency is the fitted concentration of half-maximal effect; nearly all actives have a fitted effect of over 40% in size
In short: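 AlphaScreen read-out: streptavidin donor and anti-FITC acceptor beads (10 ug/ml) bind intact substrate, so Tdp1 removal of tyrosine-FITC lowers signal. Enzyme 1 nM, substrate 15 nM, 5 min reaction at room temperature after 15 min compound preincubation.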

[2] = biological target: Cytochrome P450 1A2 (Homo sapiens) (UniProt P05177); assay: p450-cyp1a2 (AID 410; calls by dose curve; note: potency is the fitted concentration of half-maximal effect)
In short: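 20nM CYP1A2, 100uM Luciferin-ME (=Km), 100mM KPO4; cpd 10 min RT; +NADPH regen, 60 min RT; stop/detect 20 min; luminescence. Normalized to furafylline 57 uM = full inhibition.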

[3] = biological target: Glucocorticoid receptor (Homo sapiens) (UniProt P04150); assay: GR-GFP Redistribution (AID 450;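 active = compounds whose dose series gives a full or clear partial fitted curve of increased nuclear translocation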; note: potency is the fitted concentration of half-maximal effect); details: U2OS GR-GFP nuclear translocation, laser cytometry, 2 h
[4] = biological target: Glucocorticoid receptor (Homo sapiens) (UniProt P04150); assay: GR-EFC Redistribution (AID 451; calls by dose curve; note: potency is the fitted concentration of half-maximal effect); details: CHO-K1 GR-EFC translocation, beta-gal luminescence, 2 h
In short: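 CHO-K1 cells expressing nuclear EA and GR-ED fragments of b-gal; compounds titrated up to 46 uM final, 2 h at 37 C. GR nuclear translocation read as complemented b-gal luminescence after 1 h RT detection.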

[5] = biological target: Guanine nucleotide-binding protein G(i) subunit alpha-1 (Homo sapiens) (UniProt P63096); assay: qHTS Assay for Inhibitors of RGS12 GoLoco Motif Activity (Green Fluorophore) (AID 879);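 note: negative values mean loss of peptide binding seen as reduced polarization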
In short: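 A drop in FITC polarization marked displacement of the FITC-tagged RGS12 GoLoco peptide (10 nM) from Gαi1 (50 nM). Compounds were incubated 10 min at room temperature in Tris pH 7.5 buffer containing 150 mM NaCl, 0.1 mM GDP and 0.05% NP40; unlabeled peptide titration served as control.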

[6] = qHTS Assay for Identification of Small Molecule Agonists for Thrombopoietin (TPO) Signaling Pathway (AID 917)
In short: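 Stimulation at the TPO EC50 (26 pM final) was used to detect activators. Ba/F3 mouse cells bearing human TPO receptor and a luciferase reporter under the Glycoprotein IIb promoter were exposed to compounds for 24 hrs at 37 C.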

Measured: Potency

Sequence of Glucocorticoid receptor (Homo sapiens) (P04150 whole entry, looked up, the tested form may be a part): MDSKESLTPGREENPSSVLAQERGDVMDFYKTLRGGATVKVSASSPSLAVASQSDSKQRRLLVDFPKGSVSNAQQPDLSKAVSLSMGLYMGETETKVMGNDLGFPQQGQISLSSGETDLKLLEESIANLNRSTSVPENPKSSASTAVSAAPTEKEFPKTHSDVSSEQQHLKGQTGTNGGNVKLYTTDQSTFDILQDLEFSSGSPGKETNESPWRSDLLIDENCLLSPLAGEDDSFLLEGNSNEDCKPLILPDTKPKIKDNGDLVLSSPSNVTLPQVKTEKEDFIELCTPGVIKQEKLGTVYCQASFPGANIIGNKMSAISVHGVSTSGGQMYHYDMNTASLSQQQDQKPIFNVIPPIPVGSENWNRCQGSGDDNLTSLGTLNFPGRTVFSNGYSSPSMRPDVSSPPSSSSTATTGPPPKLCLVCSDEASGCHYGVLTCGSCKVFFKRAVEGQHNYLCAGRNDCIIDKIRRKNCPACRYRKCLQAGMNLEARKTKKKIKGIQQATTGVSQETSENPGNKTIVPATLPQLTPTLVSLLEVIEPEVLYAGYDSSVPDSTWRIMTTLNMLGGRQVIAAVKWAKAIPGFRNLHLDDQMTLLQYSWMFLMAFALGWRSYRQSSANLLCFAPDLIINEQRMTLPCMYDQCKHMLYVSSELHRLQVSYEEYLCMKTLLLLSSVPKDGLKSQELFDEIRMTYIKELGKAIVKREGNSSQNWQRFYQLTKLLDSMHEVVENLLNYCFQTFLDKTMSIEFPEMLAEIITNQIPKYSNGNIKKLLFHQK
Sequence of Cytochrome P450 1A2 (Homo sapiens) (P05177 whole entry, looked up): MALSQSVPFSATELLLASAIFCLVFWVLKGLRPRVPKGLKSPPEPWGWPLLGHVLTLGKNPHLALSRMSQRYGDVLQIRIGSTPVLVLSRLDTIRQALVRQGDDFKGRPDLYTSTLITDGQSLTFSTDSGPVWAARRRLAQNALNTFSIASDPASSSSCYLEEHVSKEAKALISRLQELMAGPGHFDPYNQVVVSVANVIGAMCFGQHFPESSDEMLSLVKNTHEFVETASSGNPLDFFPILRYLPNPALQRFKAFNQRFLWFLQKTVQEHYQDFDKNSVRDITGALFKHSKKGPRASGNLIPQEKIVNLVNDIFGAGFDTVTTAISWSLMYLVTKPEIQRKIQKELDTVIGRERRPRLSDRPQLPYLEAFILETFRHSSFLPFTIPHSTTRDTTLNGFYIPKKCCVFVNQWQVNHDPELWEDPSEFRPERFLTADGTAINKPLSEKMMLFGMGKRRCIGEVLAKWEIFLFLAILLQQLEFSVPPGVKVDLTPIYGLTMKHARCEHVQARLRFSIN
Sequence of Guanine nucleotide-binding protein G(i) subunit alpha-1 (Homo sapiens) (P63096 whole entry, looked up): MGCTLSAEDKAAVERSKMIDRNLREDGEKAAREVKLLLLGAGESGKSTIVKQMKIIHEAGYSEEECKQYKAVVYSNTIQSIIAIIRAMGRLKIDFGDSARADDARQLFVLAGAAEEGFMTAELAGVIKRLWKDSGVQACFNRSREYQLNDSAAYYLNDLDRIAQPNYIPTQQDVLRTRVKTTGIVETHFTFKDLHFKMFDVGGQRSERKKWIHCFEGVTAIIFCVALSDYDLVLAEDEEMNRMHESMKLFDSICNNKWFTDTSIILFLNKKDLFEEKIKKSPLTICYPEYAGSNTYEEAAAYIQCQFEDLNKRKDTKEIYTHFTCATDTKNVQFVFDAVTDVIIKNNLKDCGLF
Sequence of Tyrosyl-DNA phosphodiesterase 1 (Homo sapiens) (Q9NUW8 whole entry, looked up): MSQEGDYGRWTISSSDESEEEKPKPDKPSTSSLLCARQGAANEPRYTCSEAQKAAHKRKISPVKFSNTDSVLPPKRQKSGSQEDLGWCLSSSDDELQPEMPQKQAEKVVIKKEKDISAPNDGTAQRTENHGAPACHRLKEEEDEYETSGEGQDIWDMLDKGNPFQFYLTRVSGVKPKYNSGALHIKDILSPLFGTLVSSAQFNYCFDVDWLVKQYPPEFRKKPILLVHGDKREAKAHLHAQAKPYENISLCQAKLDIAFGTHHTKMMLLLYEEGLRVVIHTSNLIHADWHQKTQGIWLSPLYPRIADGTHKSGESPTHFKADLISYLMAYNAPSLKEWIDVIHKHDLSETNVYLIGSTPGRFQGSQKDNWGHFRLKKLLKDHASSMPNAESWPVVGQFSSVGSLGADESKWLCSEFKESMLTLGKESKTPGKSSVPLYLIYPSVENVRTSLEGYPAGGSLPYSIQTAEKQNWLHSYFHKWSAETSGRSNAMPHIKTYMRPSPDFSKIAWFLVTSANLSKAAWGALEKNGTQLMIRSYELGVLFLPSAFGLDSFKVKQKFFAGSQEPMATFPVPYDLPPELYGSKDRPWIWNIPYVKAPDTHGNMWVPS

Cc1c(C(=O)O)c(O)cc2c1C(=O)c1c(O)c([C@H]3O[C@H](CO)[C@@H](O)[C@H](O)[C@H]3O)c(O)c(O)c1C2=O
not listed: [1] | [2] | [3] | [4] | [5] | [6]
inactive: all other assays above

Cc1cc(C)c2nc(-c3ccco3)cc(C(=O)O)c2c1
active: [1] 15.8 µM

CC[C@@H](CO)Nc1nc(NCc2ccccc2)c2ncn(C(C)C)c2n1
inactive: [3] > 46 µM | [4] > 46 µM | [5] | [6]
active: [2] 12.6 µM
